The structures appear in SMILES notation. In all, about 69,000 compounds went through this assay and about 8,600 (12%) showed an effect of 50% or more. Only a selection was taken, and strong results are over-represented in it overall.

The experiment has as its system Plasmodium berghei. Briefly: Screen against P. berghei liver stage (PbLuc), transformed with Luciferase, at 10uM. The class given is functional, HepG2. The following applies: tested at 10 uM.
Regarding `O=S(=O)(NC[C@]12COC[C@H]1CN(CCc1ccccc1)C2)C1CC1`, the INHIBITION is given as 24.9%. Next, `CCOc1ncccc1NC(=O)N1CCN(CC(=O)NC)CC1`: -22.91%; `COc1ccccc1COCC(O)CN(C)Cc1cccc(Cl)c1` (stereo unspecified): 24.6%; `COc1cccc(CNc2c(O)c(=O)c2=O)c1`: 0.207%.

For the compound `Cc1csc(C(Cc2ccsc2)NC(=O)CN(C)Cc2cccnc2)n1` (stereo unspecified), the INHIBITION was 42.6%. Next, `Cc1n[nH]c(C2CN(CC(=O)NCCc3ccccc3C)CCO2)n1` (stereo unspecified): 43.1%; `CNS(=O)(=O)c1ccc(CN2CCC(c3ccncc3)CC2)cc1`: 54.1%; `CCc1nccn1CC(=O)Nc1cccc(C(=O)N(C)C)c1`: 0.0996%. On to `CS(=O)(=O)N1C[C@H]2CCCN(Cc3nccs3)[C@H]2C1`, for which the INHIBITION turned out to be 33.4%. The figure for `COCCN1C2(CCN(CC3CC3)C2)c2ccccc2S1(=O)=O` (stereo unspecified) is -54.9%; for `CNC(=O)NC(=O)C(C)N(C)CCCc1cc(-c2ccccc2)no1` (stereo unspecified) it is -14.18%; for `O=C(c1ccco1)N1CCCC2(C1)CN(c1nncs1)CCO2` (stereo unspecified) it is 45.7%. For the compound `CCCc1cc(NC2CCc3nc(CC)nn3C2)n2ncnc2n1` (stereo unspecified), the INHIBITION came out at 16.6%. Next, `CNCc1ccc(Oc2cncc(C)n2)cc1`: -1.84%; `O=C(c1nc2c(o1)CN(CC1CC1)C2)N1CCCC1`: 18.5%; `CCC1(CO)CCCN(C(=O)c2cc(COc3cccc(F)c3)[nH]n2)C1` (stereo unspecified): 20.9%. Regarding `COCc1cn(C2CCN(C(=O)Cc3ccsc3)CC2)nn1`, the INHIBITION is recorded as 34.8%.

In the case of `O=C(c1cncs1)N1CCOCC(Cc2ccccn2)C1` (stereo unspecified), the INHIBITION is 13.94%. Next, `Cc1cnccc1CN1CC[C@@](C)(O)[C@H](Oc2ccccc2)C1`: 39.2%; `CCN(CCCNc1ncnc2cc(F)c(F)cc12)S(C)(=O)=O`: -4.93%. Take `O=c1[nH]c2c(-c3ccccn3)nsc2c(=O)n1C1CCCCC1`: the INHIBITION came to 9.41%.

As for `CC(C)COc1ccccc1C(N)CC(C)C` (stereo unspecified), the INHIBITION worked out at 30.9%. Next, `Cc1occc1C(=O)N1C[C@H](Oc2ccccn2)[C@H]2OCCC[C@H]21`: 34.9%; `COCCN1CCO[C@@H]2CN(C(=O)c3ccc4[nH]ccc4c3)CC[C@@H]2C1`: 1.36%. The figure for `CC(C)c1nc2n(n1)CC(Nc1ncnc3ccccc13)CC2` (stereo unspecified) is 80.5%; for `CCc1nc(CN2CCN(c3ncnc4cc(F)ccc34)CC2)no1` it is 91.8%; for `Cc1noc(OCCOc2cccc(C#N)c2)n1` it is 10.7%.

`c1cncc(-c2noc(C3CN(Cc4cccs4)C3)n2)c1`: the INHIBITION was 22.2%. The figure for `Cc1cnn(C2CN(c3ccccc3S(=O)(=O)C(F)(F)F)C2)c1` is 89.4%; for `OCc1ccc(Cl)c(NCc2cccnc2)c1` it is 3.16%; for `Cc1cc(-c2cnc(N3CCCC3)nc2-c2ccc(C)s2)on1` it is 32.3%. The figure for `CCOC(=O)c1sc(NC(=O)c2cc(=O)c(OC)c[nH]2)nc1C` is 8.12%. Next, `CCCc1nc(CNCC2CCCN2c2cccnn2)cs1` (stereo unspecified): 48.2%.

For the compound `COc1cccc(CN2CCCC3(CCN(C(=O)c4ccco4)C3)C2)c1` (stereo unspecified), the INHIBITION is on record as 69.1%. As to `CN(Cc1ccncc1)Cc1cnn(-c2ccc(F)cc2)c1`, the INHIBITION was found to be 51.8%. The figure for `Cc1nc(C(=O)NC2CCN(CCOc3ccc(Br)cc3)CC2)cs1` is 85.4%; for `CC(=O)N1CCO[C@@H]2CN(S(=O)(=O)c3ccc(F)cc3)CC[C@@H]2C1` it is 45.4%. On to `Fc1ccc(CN2CCO[C@H]3[C@H](OCC4CC4)CC[C@@H]32)cc1`, for which the INHIBITION was -30.8%. On to `Cc1noc(C)c1-c1n[nH]c2c1CN(S(=O)(=O)c1ccsc1)CC2`, for which the INHIBITION is recorded as 39.4%. The figure for `CC(=O)c1ccc(N2CCCC(CO)(CCc3ccccc3)C2)nc1` (stereo unspecified) is 43.7%; for `O=C(C1CCC1)N1CC[C@H](O)[C@@H]1Cc1cccnc1` it is 32.1%. Turning to `CCC(C)(N)c1nc(=O)c(C)c(C)[nH]1` (stereo unspecified), the INHIBITION turned out to be 43.6%. Turning to `COc1ccc(OC)c(C(O)CNC(=O)Nc2cccnc2OC)c1` (stereo unspecified), the INHIBITION was found to be 17.4%.

Consider `CCc1nccn1-c1cncc(C2CCN(C(=O)COC)CC2)n1`, for which the INHIBITION was -22.6%.

For the compound `Cc1occc1C(=O)N1C[C@@H]2CCCO[C@@H]2[C@H](N(C)Cc2ccco2)C1`, the INHIBITION is listed as 43.9%. The figure for `O=C(c1cnccn1)N1CCC(Cc2cnc3[nH]ccc3c2)CC1` is 17.1%; for `Cn1ccc(C(=O)N2CCN(c3nccs3)CC2)cc1=O` it is 28.8%. The figure for `CCc1cnc(CN(C)C(=O)Nc2cnn(CC3CCCO3)c2)s1` (stereo unspecified) is 51.4%.

In the case of `O=C(NCCn1ccnc1-c1cc2n(n1)CCNC2)c1ccncc1`, the INHIBITION was determined as 62.4%. The figure for `Cc1cc(C)cc(NC(=O)N(CCC#N)CCCN(C)C)c1` is 52.6%; for `O=C1C[C@H]2[C@@H](CCN2C(=O)Cc2cccs2)N1Cc1ccncc1` it is 37.1%; for `O=C1C[C@@H]2CC[C@H](CN1)N2C(=O)CCc1ccsc1` it is 36.7%. `O=C(NCCc1c[nH]cn1)c1ccc(S(=O)(=O)NC2CCCC2)cc1`: the INHIBITION is 7.65%. Next, `NC(=O)c1nc2c(s1)CCN(Cc1ccccc1)CC2`: 12.1%; `CN1CCN(C(=O)Cn2ccc3c(Cl)cccc32)CC1`: -13.6%; `CCN(CC)[C@@H]1CN(Cc2ccc(C)o2)[C@@H]2CCCO[C@H]12`: 63.1%. `COCCCNC(=O)Nc1cccc2c1CCN(S(C)(=O)=O)C2`: the INHIBITION is 17.5%. Next, `O=C(c1cc(=O)[nH]c(=O)[nH]1)N1CCCC(CO)(CC2CC2)C1` (stereo unspecified): 47.6%.

On to `CN1CCN(c2ncc(CNCCCc3cccc(F)c3)cn2)CC1`, for which the INHIBITION turned out to be 46.8%. Take `c1nc(N2CCOCC2)nc2c1COCC21CCN(CC2CC2)C1` (stereo unspecified): the INHIBITION was -7.59%. On to `COCCNC(=O)[C@@H]1CN(c2cc(OC)ncn2)C[C@H]2OCC[C@H]21`, for which the INHIBITION is given as 24.9%. `Cc1cc(C(=O)N2CCCC(n3cncn3)C2)on1` (stereo unspecified): the INHIBITION was -23.9%.

Regarding `c1cncc(CN2CC[C@H]3O[C@@H](COCC4CC4)CC[C@H]32)c1`, the INHIBITION is given as 44.9%.

`Cc1[nH]nc2ncc(C(=O)N3CCN(CC(C)O)CC3)cc12` (stereo unspecified): the INHIBITION came out at -0.96%.

Consider `COCCN1C(=O)CCC12CCN(C(=O)CC1CC1)CC2`, for which the INHIBITION was 21.6%. `Cc1ncc(-c2ccncc2)c(C2CCCN(C(=O)c3ccno3)C2)n1` (stereo unspecified): the INHIBITION worked out at 18.505%. As for `CN(C)C(=O)c1cccc(CN2CCOC(Cn3cncn3)C2)c1` (stereo unspecified), the INHIBITION was 41.5%. The figure for `Cc1ccc2nc(CNCCCN3CCCC3=O)cc(O)c2c1` is 31.7%; for `O=C(NCCCNc1ccc(C(F)(F)F)cn1)c1ccc2c(c1)OCO2` it is 60.5%. The figure for `Cc1cnc(C(=O)N2CCCC(n3cncn3)C2)cn1` (stereo unspecified) is 41.5%; for `COc1c(CNCCNC(=O)c2ccc(C)c(F)c2)c(C)nn1C` it is 11.2%; for `Cc1ccc2c(c1)c(C)cc(=O)n2CC(=O)O` it is 10.775%. Consider `CC1CCC(NC(=O)CNC2(c3ccc(Br)cc3)CCOCC2)CC1` (stereo unspecified), for which the INHIBITION is given as 12.8%. Next, `Cc1cnn(CC2CCCN2Cc2ncc(-c3ccc(F)cc3)o2)c1` (stereo unspecified): 2.3%; `O=C(CN1CCC(C(=O)c2cc(F)ccc2F)CC1)NC1CCCC1`: 51.3%.

For the compound `Cc1nn(C)c(C)c1C1CCCN1C(=O)CCc1ccco1` (stereo unspecified), the INHIBITION is -37.7%. The figure for `CN(C)CCN1C(=O)CCCC12CCCN(C(=O)c1cc[nH]n1)C2` (stereo unspecified) is 34.5%. The figure for `Fc1cccc(N2CCCC3(CN(Cc4ccncc4)CCO3)C2)c1` (stereo unspecified) is 81.3%; for `NC(=O)C1CCN(C(=O)c2cc(Br)ccc2-n2cnnn2)CC1` it is 28.6%.

Consider `O=C(O)c1ccccc1-n1cnc(CN2CCc3ccccc3C2)c1`, for which the INHIBITION is reported as 12.8%. Regarding `COc1ccc(-c2nc(CN(C)Cc3nncn3C)c(C)o2)c(C)c1C`, the INHIBITION is -29.1%. Next, `CS(=O)(=O)N[C@H]1CCO[C@]2(CCN(CC3CCOCC3)C2)C1`: -44.4%; `CC1CCCN(CC(=O)N2CCC(c3ncc4c(n3)CCNC4)CC2)C1` (stereo unspecified): 25%. Next, `COCC(=O)N1CCC2(CC1)CC(OC)c1ccc(F)cc12` (stereo unspecified): 42.1%. `COCC(=O)NC1CC2(CCN(CC3CC3)CC2)Oc2ccccc21` (stereo unspecified): the INHIBITION was -2.35%. Regarding `O=C(Nc1ccc(-c2cnc(NCCO)nc2)cc1)[C@@H]1CCCCN1`, the INHIBITION came to 23.4%.

Consider `c1ccc(CN2CCc3ncnc(C4CC4)c3CC2)cc1`, for which the INHIBITION stood at 0.164%. With `COc1cccc(CN2CC3(CCNCC3)CCC2=O)c1OC`, the INHIBITION is listed as 24.2%. On to `Cc1nc(CN2CCC3(CC2)NC(=O)CC3c2ccncc2)cs1` (stereo unspecified), for which the INHIBITION is 45.7%. Next, `O=C(NCC1CCOCC1)[C@H]1C[C@@H]2CCN(Cc3ccccc3)C[C@H]2O1`: 32.2%.

On to `CC1CN(CC(=O)NCCc2ccccc2)CCN1c1nccs1` (stereo unspecified), for which the INHIBITION is listed as 33.7%.

Turning to `CN(C)c1nc(N)nc(CN2CCCC2c2cccs2)n1` (stereo unspecified), the INHIBITION turned out to be 70%.

Regarding `Cc1ncsc1CN1C[C@H](C(=O)NC2CCCC2)[C@@H]2CCO[C@@H]2C1`, the INHIBITION is 52%. Turning to `Cc1nc(C)c(C(=O)N2CCN(CCOc3ccccc3C)CC2)o1`, the INHIBITION amounted to 66.3%.

Turning to `O=C(CCCNc1ncccn1)N1CCCC(n2cccn2)C1` (stereo unspecified), the INHIBITION was 8.48%. Consider `CC(C)C1CN(S(=O)(=O)C2CC2)CCCN1Cc1ccc(F)cc1` (stereo unspecified), for which the INHIBITION was determined as 45.6%. In the case of `Cc1ccc(-c2noc(CN3CCn4c(nnc4C4CC4)C3)n2)cc1`, the INHIBITION turned out to be -32.345%. Regarding `O=C(Nc1cccnc1N1CCSCC1)c1cc2c(s1)CCCCC2`, the INHIBITION is reported as 19.8%. Next, `Cc1cc(=O)n2nc(-c3cccs3)nc2n1CC(=O)NC(C)C`: 67.3%; `CC(C)[C@H](NS(C)(=O)=O)C(=O)NCc1cc(-c2cccc(Cl)c2)nn1C`: 45.6%; `COc1ccc(OC)c(C(C)NC(=O)c2nn(C)c(C)c2Br)c1` (stereo unspecified): -1.84%. Turning to `Cc1cccc(NC(=O)Nc2c[nH]c(=O)[nH]c2=O)c1C`, the INHIBITION was -13.6%. Regarding `Cc1cc(NC(=O)N(Cc2ccc(C#N)cc2)C(C)C)no1`, the INHIBITION is recorded as 6.33%. Next, `Cc1c(C(=O)NCCC(=O)N2CCCC2)cccc1-c1ccccn1`: 71.4%; `COc1cccc(Nc2nc(N3CCCC3)nc3c2CNCC3)c1`: 42.5%. Turning to `O=C(c1cccn1Cc1cccs1)N1CCN2CCCCC2C1` (stereo unspecified), the INHIBITION was 33.3%.
